# Source: PubChem BioAssay AID1508600 (Functional Genomics Laboratory (NCATS/FGL), 2020)
# Hit rate of the full screen: of about 53,000 sequences, about 3,700 (7%) were called active.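 The calls were made as follows: active = gene knockdowns whose robust z-score for IL-1 alpha signal is at least 2 or at most -2, so actives lie on both sides; inactive = the rest.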 Shown is part of a subset that was picked to be rich in actives.
# Experiment: Components of the Cytosolic LPS Sensing Pathway: Gene Identification via Genome-wide siRNA Screen;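 also: robust z of the log signal after scaling to non-targeting control siRNA wells of the plate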
# Settings: RAW264.7 macrophages, IL-1a HTRF, actives lie on both sides, screened at 100 nM (by protocol), cells primed 5 h with Pam3CSK4 first
# Method in brief: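 Read-out: IL-1a HTRF on supernatant, divided by plate negative-control median ×100, log-transformed and converted to robust z-score. Cells were RAW264.7 given 100 nM siRNA, Pam3CSK4-primed 5 hours, then LipidA-transfected 24 hour.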
row,Sequence,z-score
1,GGCCCUUCCAGAAGAUACATT against Speer3,-1.1 (inactive)
2,CGAGAAUUCCUUGCUCUAATT against Mgat4a,0.194 (inactive)
3,GGAAUGGGAUUACACCUACTT against Mymk,2.67 (active)
4,GGAGGAAAGAAGUCCUACATT against Rnase2b,-0.835 (inactive)
5,GCCUAUACAACCCUAUUGUTT against Kazn,-0.879 (inactive)
6,GGCUCUAAUGUAAUGAAUCTT against Fgf10,0.259 (inactive)
7,GGAGUAGCUGUACUCAACATT against Olfr790,-0.246 (inactive)
8,GGCCAGACACAGGUAGACATT against B9d2,-1.85 (inactive)
9,GCGAGAAUUGGACAAAUUATT against Acot12,0.784 (inactive)
10,GGCAAGGAUAUAAAUUCACTT against Mak,2.47 (active)
11,GGCAAAAAGAUAGGAGCUGTT against Txn1,0.57 (inactive)
12,CCGCUACAGGUUUACCAAGTT against Rhox8,0.129 (inactive)
13,GGUGUUUUUGUCCAGGUCATT against Kcnk3,-0.618 (inactive)
14,GGUUCUGAACACAUUUCCATT against Cyp2d13,-1.07 (inactive)
15,GGAAUAUGACUACAUGAAATT against Calu,-0.0124 (inactive)
16,GGGAUAUCCCAGAACAAGATT against Vps37a,0.336 (inactive)
17,GCUGGUGGCAAUCAGAAAATT against Nppc,0.121 (inactive)
18,GCCGAGAGAGCCAAUACAATT against Tbc1d16,0.248 (inactive)
19,GCUCAGUUUCUCAUGAAACTT against Tespa1,0.206 (inactive)
20,GGAGGUUCAACAUGAAAAUTT against Lingo2,-0.253 (inactive)
21,GGAGAAAGAGACGGACAACTT against Fgfr1,2.8 (active)
22,GCAUAGCAGAGAUGAUUCUTT against Trip12,2.15 (active)

row,Sequence,z-score
1,GCACUCGAAUUUCUUUACUTT against Slc23a2,2.22 (active)
2,GCACUUUGGGUUUAAGUACTT against Ndrg4,3.7 (active)
3,GGGAAAUGGUGAAUCACAGTT against Dpp8,2.25 (active)
4,GGUCCUCGGUUACAGAAACTT against Cnr2,-0.263 (inactive)
5,CCAAUCGAUACAUCAUUUUTT against Gmcl1,1.1 (inactive)
6,GCAUUGUGCUGAUGUGCGGTT against Ap1ar,3.01 (active)
7,GGUGGAUAUUCCAUCUAUUTT against Snx14,2.76 (active)
8,GGCCAUUUGUUAGGACCUGTT against Prmt6,0.205 (inactive)
9,GGCUGUGAGAUAGAUCUAATT against Arhgef40,2.07 (active)
10,GCGUAUAGUUUCGAGAAAUTT against Mettl8,0.46 (inactive)
11,GGGACCGUCUUAAACAUCUTT against Rsl1d1,2.92 (active)
12,GCUGUCAGAAAUCUUCGACTT against E2f4,2.65 (active)
13,GGAUGUCUCGGAACUAAGGTT against Med28,-0.571 (inactive)
14,GCAAAGUUGGUGACGUGAUTT against Pole2,-2.15 (active)
15,GGUCCCAGUCUAUGAAAACTT against Pym1,1.81 (inactive)
16,GGAUUAUGAUUUGCCUGAUTT against 4932414N04Rik,1.05 (inactive)
17,GGUUAAAUCGAUUUUGCAUTT against Acbd5,-0.185 (inactive)
18,GGGAUUCGGUGAAGAUUUGTT against Nfe2l1,-0.736 (inactive)
19,GGGAAACAAAAAGCAGAUATT against Ccdc47,0.325 (inactive)
20,GGAAGAGAGCAGAAAGAAGTT against Trim35,-0.135 (inactive)
21,GGAACAUUUUGGAAAUGACTT against Fbxo25,-0.625 (inactive)
22,GGUAUCCCUAACUGGCAGUTT against Tro,-0.849 (inactive)

row,Sequence,z-score
1,CCCUUAAUAAAGAAGGGACTT against Atg9a,0.961 (inactive)
2,GGACGACAACGACAUCAUGTT against Sfrp2,0.475 (inactive)
3,GGCUACUGUUGCUGCAUUUTT against Lin7c,-2.49 (active)
4,GCCUUCAUGGGAUUUGUCUTT against Opn1sw,-0.498 (inactive)
5,GCCUGUGCCUUUUGAAUUCTT against Brox,-0.0201 (inactive)
6,GGCAAGUGAGGAAAAGAGGTT against Setd1a,-0.741 (inactive)
7,GGACAACAUAUUCUGAUAATT against Stmnd1,1.68 (inactive)
8,GGACUCAAGAGAAAUUCAATT against Nod2,2.19 (active)
9,GGAGUUCCAGCAGCUCUAUTT against Vsnl1,0.741 (inactive)
10,GCUAAAGUGACCUUAAAACTT against Phactr4,-0.382 (inactive)
11,GACCACAAUAUUGAGGAUCTT against Zfp119b,-0.329 (inactive)
12,GGUGGUAAUUUUUCUCAGATT against Agxt2,-1.74 (inactive)
13,CCACGUAUUGUUAGUAGAATT against Ei24,0.251 (inactive)
14,GGAGUUAGAAUUGAACCUUTT against Mr1,-1.49 (inactive)
15,GGACAUUUCACAAGUCAAATT against Eloc,1.81 (inactive)
16,GGAGCUUCUCAUGACCUUUTT against Mettl21e,0.307 (inactive)
17,GCAUUUAGUGAGUUCAGUGTT against Kirrel3os,0.855 (inactive)
18,GGUGGAGAAAAAUGCAACATT against Clnk,-0.429 (inactive)
19,GGAGACCUUAAAAGAACAUTT against Ccdc134,0.775 (inactive)
20,GGGCUGCUAUUUUGAUGGUTT against Chrd,0.704 (inactive)
21,CCAGAUUCUAUAAUAGAGUTT against Gabrp,-0.232 (inactive)
22,GGUGCCAUUGAUUCUGUAGTT against Smim10l2a,-0.807 (inactive)

row,Sequence,z-score
1,GCUGAAGACCGACUACAAGTT against Cnih1,0.569 (inactive)
2,GGCAAUGAGACAAUUGUCATT against Cpe,-0.638 (inactive)
3,CCAUACAAUAAGAGUGCUATT against Clec4a4,0.936 (inactive)
4,GGAUGAGUAUGAGAGGAAUTT against Dcp1a,2.51 (active)
5,CCCUAAAACCAAAUGUACATT against Tet2,1.7 (inactive)
6,CGCAGUGGACUCAUCUUGATT against Sestd1,-0.65 (inactive)
7,GGUGGUAAAUAAUUAAGGATT against Clec14a,0.623 (inactive)
8,GAUGGUCCAGAGCGACUUCTT against Pou3f3,2.14 (active)
9,CCAGUAGAAAGAAUCCAGATT against Gm128,0.0855 (inactive)
10,GGUGUCCCUUAAUGUGUCCTT against Heg1,0.671 (inactive)
11,GGACGGUCUUGCCUUCUUCTT against Fam222a,0.901 (inactive)
12,GUAAGGUAUUCAGUGACCUTT against Olfml2a,-2.23 (active)
13,GGGCAUGCUGCUUAUUGUGTT against Slc5a4b,-0.8 (inactive)
14,GGAGAAAGCCUUCCUUAGUTT against Trpc5,-0.115 (inactive)
15,GCUAGAUUUGAUGGUUCAGTT against Cacng5,-1.62 (inactive)
16,GGUGUCCAUGCUAGCUGUATT against Best2,2.97 (active)
17,GCUAUGGGAUAUGAGCUGATT against Antkmt,-0.75 (inactive)
18,CGUGCUAGUGACCAUUUACTT against Limch1,0.625 (inactive)
19,GGACACAUUCGAAUGAACCTT against Mkrn2,0.0809 (inactive)
20,GGAGCUGUAAAGGCUACAATT against Sulf2,4.14 (active)
21,GCAGACAGAAGAACACCAGTT against 1700024G13Rik,-0.177 (inactive)
22,CGAACUUCAAGACUGUGAUTT against Cep95,-0.248 (inactive)

row,Sequence,z-score
1,GCAAAUCGACCACUUUCCGTT against Cacng2,4 (active)
2,GGCCCAUCUGAGGAAGCUUTT against Magea4,-1.55 (inactive)
3,GGGUGAUAGCAAGACACAGTT against Olfr720,1.06 (inactive)
4,GGAAGAAAGUGAAGAAGAGTT against Cdr1os,-0.387 (inactive)
5,GGCAGAAACUAAGAAUGAATT against Mx1,-0.292 (inactive)
6,GCCGGACUUCCCAUCUGUUTT against Srebf1,-0.784 (inactive)
7,GGGAUGAAGUCCUGGAUAATT against Atp6v1g1,-0.953 (inactive)
8,GGCAACAGACAAACAGCCGTT against Ugcg,-1.54 (inactive)
9,GGAAAAUUCAGUUUAAUCCTT against Glt8d1,0.438 (inactive)
10,GCAGUAACCUUCUAACAAATT against Foxn2,-0.367 (inactive)
11,GGCUAACCGUAUCAGUCAUTT against Podnl1,-1.23 (inactive)
12,GGCUAGCAGGAUCAGCAUCTT against Rnf212,0.617 (inactive)
13,GCUACCUCUUGCAUGGGAGTT against Bivm,-0.0737 (inactive)
14,GGUUCCAUGUUCAGAAUUUTT against Alg9,2.04 (active)
15,GCACCCUAAUGUGAUCGCATT against Cdk19,-1.34 (inactive)
16,CCUUUGAUUCACAAUGGUUTT against Smad4,-0.0886 (inactive)
17,GCCCUCGGACUGAAAACAATT against Chrm5,-0.227 (inactive)
18,GCGAUAUGACAGACUCUUCTT against Csrnp1,1.79 (inactive)
19,GGAGCUUGCUCAGACUACUTT against Cct8,-0.914 (inactive)
